Out of some 5,500 compounds screened, about 2,000 (36%) were called active. Roughly 18% stayed inconclusive and do not appear here. Rule as the data show it: active = normalized growth mostly below about 0.91 (no sharp cut-off); inconclusive = no clear call, values can overlap the other calls; inactive = mostly above about 0.92. The list shows a part of the results.
Assay: chemical genetic growth profiling, strain panel (AID 1159580);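 also: tested at 20 µM; growth read once vehicle control cultures reached saturation at 30 °C; 1 = growth at the plate median or of vehicle wells; lower values mean less growth of the strain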
Settings: growth OD

Measured: normalized growth

O=[N+]([O-])c1ccc(O)c([N+](=O)[O-])c1
inactive: S. cerevisiae deletion strains, locus YLR039C, strain RIC1, stronger effect = lower value 0.841 | S. cerevisiae deletion strains, locus YLR262C, strain YPT6, stronger effect = lower value 0.932 | S. cerevisiae deletion strains, locus YLR342W, strain FKS1 (second series), stronger effect = lower value 0.851 | S. cerevisiae deletion strains, locus YLR357W, strain rsc2, stronger effect = lower value 0.855 | S. cerevisiae deletion strains, locus YMR125W, strain sto1, stronger effect = lower value 0.898 | S. cerevisiae deletion strains, locus YMR307W, strain GAS1, stronger effect = lower value 0.819 | S. cerevisiae deletion strains, locus YNL248C, strain rpa49, stronger effect = lower value 0.937 | S. cerevisiae deletion strains, locus YOL006C, strain TOP1, stronger effect = lower value 0.9 | S. cerevisiae deletion strains, locus YOL012C, strain htz1 0.683 | S. cerevisiae deletion strains, locus YOR106W, strain vam3, stronger effect = lower value 0.87 | S. cerevisiae deletion strains, locus YOR270C, strain vph1, stronger effect = lower value 0.901
active: S. cerevisiae deletion strains, locus YKL009W, strain mrt4, stronger effect = lower value 0.249 | S. cerevisiae deletion strains, locus YKL068W, stronger effect = lower value 0.354 | S. cerevisiae deletion strains, locus YKL085W, strain MDH1 (second series), stronger effect = lower value 0.192 | S. cerevisiae deletion strains, locus YKL085W, strain MDH1, stronger effect = lower value 0.192 | S. cerevisiae deletion strains, locus YKL160W, strain elf1, stronger effect = lower value 0.87 | S. cerevisiae deletion strains, locus YKL190W, strain CNB1, stronger effect = lower value 0.795 | S. cerevisiae deletion strains, locus YKR001C, strain vps1, stronger effect = lower value 0.691 | S. cerevisiae deletion strains, locus YKR026C, strain gcn3, stronger effect = lower value 0.77 | S. cerevisiae deletion strains, locus YKR091W, strain srl3, stronger effect = lower value 0.808 | S. cerevisiae deletion strains, locus YLL001W, strain dnm1, stronger effect = lower value 0.793 | S. cerevisiae deletion strains, locus YLL026W, stronger effect = lower value 0.816 | S. cerevisiae deletion strains, locus YLL041C, strain sdh2, stronger effect = lower value 0.82 | S. cerevisiae deletion strains, locus YLR027C, strain aat2, stronger effect = lower value 0.819 | S. cerevisiae deletion strains, locus YLR058C, strain SHM2, stronger effect = lower value 0.802 | S. cerevisiae deletion strains, locus YLR102C, strain apc9, stronger effect = lower value 0.691 | S. cerevisiae deletion strains, locus YLR113W, strain HOG1, stronger effect = lower value 0.214 | S. cerevisiae deletion strains, locus YLR221C, strain rsa3, stronger effect = lower value 0.786 | S. cerevisiae deletion strains, locus YLR258W, strain gsy2, stronger effect = lower value 0.843 | S. cerevisiae deletion strains, locus YLR262C, strain YPT6 (second series), stronger effect = lower value 0.833 | S. cerevisiae deletion strains, locus YLR268W, strain sec22, stronger effect = lower value 0.736 | S. cerevisiae deletion strains, locus YLR320W, strain mms22, stronger effect = lower value 0.807 | S. cerevisiae deletion strains, locus YLR330W, strain CHS5, stronger effect = lower value 0.733 | S. cerevisiae deletion strains, locus YLR342W, strain FKS1, stronger effect = lower value 0.855 | S. cerevisiae deletion strains, locus YLR370C, strain arc18, stronger effect = lower value 0.814 | S. cerevisiae deletion strains, locus YLR371W, strain rom2, stronger effect = lower value 0.718 | S. cerevisiae deletion strains, locus YLR384C, strain iki3, stronger effect = lower value 0.798 | S. cerevisiae deletion strains, locus YLR418C, strain cdc73, stronger effect = lower value 0.661 | S. cerevisiae deletion strains, locus YML016C, strain PPZ1, stronger effect = lower value 0.79 | S. cerevisiae deletion strains, locus YML032C, strain rad52, stronger effect = lower value 0.697 | S. cerevisiae deletion strains, locus YML120C, strain ndi1, stronger effect = lower value 0.781 | S. cerevisiae deletion strains, locus YML124C, strain tub3, stronger effect = lower value 0.701 | S. cerevisiae deletion strains, locus YMR058W, strain fet3, stronger effect = lower value 0.793 | S. cerevisiae deletion strains, locus YMR078C, strain ctf18, stronger effect = lower value 0.68 | S. cerevisiae deletion strains, locus YMR129W, stronger effect = lower value 0.77 | S. cerevisiae deletion strains, locus YMR205C, strain PFK2, stronger effect = lower value 0.852 | S. cerevisiae deletion strains, locus YMR223W, strain ubp8, stronger effect = lower value 0.776 | S. cerevisiae deletion strains, locus YMR231W, strain pep5, stronger effect = lower value 0.761 | S. cerevisiae deletion strains, locus YMR263W, strain SAP30, stronger effect = lower value 0.783 | S. cerevisiae deletion strains, locus YNL067W, strain RPL9B, stronger effect = lower value 0.779 | S. cerevisiae deletion strains, locus YNL071W, strain lat1, stronger effect = lower value 0.826 | S. cerevisiae deletion strains, locus YNL128W, strain TEP1, stronger effect = lower value 0.842 | S. cerevisiae deletion strains, locus YNL153C, strain GIM3, stronger effect = lower value 0.786 | S. cerevisiae deletion strains, locus YNL183C, strain NPR1, stronger effect = lower value 0.179 | S. cerevisiae deletion strains, locus YNL209W, strain ssb2, stronger effect = lower value 0.829 | S. cerevisiae deletion strains, locus YNL233W, strain BNI4, stronger effect = lower value 0.75 | S. cerevisiae deletion strains, locus YNL250W, strain rad50, stronger effect = lower value 0.265 | S. cerevisiae deletion strains, locus YNL271C, strain bni1, stronger effect = lower value 0.31 | S. cerevisiae deletion strains, locus YNL298W, strain CLA4, stronger effect = lower value 0.251 | S. cerevisiae deletion strains, locus YNL307C, strain MCK1, stronger effect = lower value 0.635 | S. cerevisiae deletion strains, locus YNL322C, strain KRE1 (second series), stronger effect = lower value 0.651 | S. cerevisiae deletion strains, locus YNL322C, strain KRE1, stronger effect = lower value 0.798 | S. cerevisiae deletion strains, locus YNR049C, strain mso1, stronger effect = lower value 0.779 | S. cerevisiae deletion strains, locus YNR052C, strain pop2, stronger effect = lower value 0.728 | S. cerevisiae deletion strains, locus YOL147C, strain pex11, stronger effect = lower value 0.693 | S. cerevisiae deletion strains, locus YOR001W, strain rrp6, stronger effect = lower value 0.841 | S. cerevisiae deletion strains, locus YOR061W, strain CKA2, stronger effect = lower value 0.819 | S. cerevisiae deletion strains, locus YOR069W, strain VPS5, stronger effect = lower value 0.759 | S. cerevisiae deletion strains, locus YOR070C, strain gyp1, stronger effect = lower value 0.836 | S. cerevisiae deletion strains, locus YOR080W, strain dia2, stronger effect = lower value 0.812 | S. cerevisiae deletion strains, locus YOR083W, strain WHI5, stronger effect = lower value 0.831 | S. cerevisiae deletion strains, locus YOR136W, strain idh2, stronger effect = lower value 0.845 | S. cerevisiae deletion strains, locus YOR144C, strain elg1, stronger effect = lower value 0.709 | S. cerevisiae deletion strains, locus YOR184W, strain ser1, stronger effect = lower value 0.799 | S. cerevisiae deletion strains, locus YOR231W, strain MKK1, stronger effect = lower value 0.266 | S. cerevisiae deletion strains, locus YOR265W, strain rbl2, stronger effect = lower value 0.832 | S. cerevisiae deletion strains, locus YOR290C, strain snf2, stronger effect = lower value 0.826 | S. cerevisiae deletion strains, locus YOR316C, strain cot1, stronger effect = lower value 0.726 | S. cerevisiae deletion strains, locus YPL051W, strain arl3, stronger effect = lower value 0.843 | S. cerevisiae deletion strains, locus YPL055C, strain LGE1, stronger effect = lower value 0.753 | S. cerevisiae deletion strains, locus YPL078C, strain atp4, stronger effect = lower value 0.737 | S. cerevisiae deletion strains, locus YPL106C, strain sse1, stronger effect = lower value 0.736 | S. cerevisiae deletion strains, locus YPL240C, strain hsp82, stronger effect = lower value 0.813 | S. cerevisiae deletion strains, locus YPL241C, strain CIN2, stronger effect = lower value 0.812 | S. cerevisiae deletion strains, locus YPL256C, strain CLN2, stronger effect = lower value 0.256 | S. cerevisiae deletion strains, locus YPR119W, strain clb2, stronger effect = lower value 0.697 | S. cerevisiae deletion strains, locus YPR141C, strain kar3, stronger effect = lower value 0.309 | S. cerevisiae deletion strains, locus YPR163C, strain tif3, stronger effect = lower value 0.656 | S. cerevisiae deletion strains, locus YPR167C, strain met16, stronger effect = lower value 0.719 | S. cerevisiae deletion strains, strain wtn01, stronger effect = lower value 0.755 | S. cerevisiae strains, strain wild type, stronger effect = lower value 0.799
